Results: PubChem BioAssay (Tox21)
Records with an inconclusive call do not appear. Active and inactive are the calls of the source. Unless noted, the call rests on the fitted dose curve; in most records, active means well fitted curve in the direction sought with a large enough effect in the repeat runs; inconclusive means weak or mixed curves; inactive means no such curve, though single readings can be large; an effect the other way counts as inactive or inconclusive.

Columns and labels:
[1] = A CellTox Green Cytotoxicity Assay to monitor cytotoxicity in HepG2 cells - 8 hour (AID 1224890); conditions: CellTox Green fluorescence; series mostly up to 76.8 µM; further: nearly all actives have a fitted effect of over 45% in size
How it was run: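 Cells and non-lytic dye reagent are dispensed together (600 HepG2 cells/well) and incubated 5 h before DMSO compound transfer. Kinetic fluorescence is then recorded in the same wells during 40 h at 37 C.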

[2] = qHTS assay to identify small molecule antagonists of the estrogen receptor alpha (ER-alpha) signaling pathway using the BG1 cell line in the presence of 0.1 nM 17-beta-estradiol - cell viability counter screen (AID 1259241); conditions: VM7Luc4E2 (BG1) viability, CellTiter-Fluor protease, 22 h, 0.1 nM estradiol agonist added; series mostly up to 92.4 µM; further: nearly all actives have a fitted effect of over 40% in size
How it was run: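 Viability in VM7Luc4E2 cells after 22 hr compound exposure under 0.1 nM 17beta-estradiol stimulation, by CellTiter-Fluor.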

[3] = qHTS assay to identify small molecule antagonists of the androgen receptor (AR) signaling pathway using the MDA cell line in the presence of 0.5 nM R1881 - cell viability counter screen (AID 1259242); conditions: MDA-kb2 viability, CellTiter-Fluor protease fluorescence, 16 h; series mostly up to 92.4 µM; further: nearly all actives have a fitted effect of over 45% in size
How it was run: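 Steps: plate MDA-kb2 cells, rest 5 hr at 37C without CO2; pin in compounds in DMSO; add R1881 to 0.5 nM final; incubate 16 hr; add CellTiter-Fluor, 30 min; read fluorescence.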

[4] = target: Androgen receptor (Homo sapiens) (UniProt P10275); assay: qHTS assay to identify small molecule antagonists of the androgen receptor (AR) signaling pathway using the MDA cell line in the presence of 0.5 nM R1881 (AID 1259243); conditions: MDA-kb2 MMTV-luciferase, R1881 0.5 nM, 16 h; series mostly up to 92.4 µM; further: nearly all actives have a fitted effect of over 50% in size
How it was run: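 Stably transfected MDA-kb2 cells express luciferase from an MMTV promoter bearing both AR and GR response elements. Compounds plus 0.5 nM R1881 (final) were incubated 16 hr at 37C without CO2, then luminescence measured.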

[5] = target: Estrogen receptor (Homo sapiens) (UniProt P03372); assay: qHTS assay to identify small molecule antagonists of the estrogen receptor alpha (ER-alpha) signaling pathway using the BG1 cell line in the presence of 0.1 nM 17-beta-estradiol (AID 1259244); conditions: VM7Luc4E2 (BG1) ERE-luciferase, antagonist mode, 0.1 nM E2, 22 h; series mostly up to 92.4 µM; further: nearly all actives have a fitted effect of over 50% in size
How it was run: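 Antagonist mode: compounds in DMSO are pinned onto VM7Luc4E2 reporter cells, 0.1 nM final 17beta-estradiol is added, and after 22 h at 37C luciferase luminescence is measured with ONE-Glo.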

[6] = qHTS assay to identify small molecule HDAC inhibitors (AID 1259364); conditions: HCT-116 HDAC-Glo I/II luminescence, 2 h; series mostly up to 92.4 µM; further: potency means the concentration at half of the fitted maximal effect;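 further: wild-type HCT-116 cells with endogenous class I/II HDAC activity; nearly all actives have a fitted effect of over 45% in size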
How it was run: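 Cells (HCT-116, wild type) are seeded at 1,500 per well, incubated overnight, treated with compound in DMSO for 2 hr, then developed with HDAC-Glo I/II reagent for 30 min at room temperature.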

[7] = qHTS assay to identify small molecule HDAC inhibitors - cell viability counter screen (AID 1259365); conditions: HCT-116 viability, CellTiter-Glo ATP luminescence, 2 h; series mostly up to 92.4 µM; further: nearly all actives have a fitted effect of over 50% in size
How it was run: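 Cytotoxicity was gauged in wild-type HCT-116 cells after a brief 2hr treatment with DMSO-dissolved compounds at 37C and 5% CO2, using CellTiter-Glo luminescence developed for 30min at room temperature.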

[8] = qHTS assay to identify small molecule antagonists of the sonic hedgehog signaling (Shh) pathway - cell viability counter screen (AID 1259367); conditions: NIH/3T3 Gli1-Luc viability, CellTiter-Fluor, 24 h; series mostly up to 92.4 µM; further: nearly all actives have a fitted effect of over 55% in size
How it was run: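 Viability was read by CellTiter-Fluor fluorescence in the same wells, reagent added 23 hr into compound treatment and incubated 1 hr at 37C. The 3T3 Gli1-Luc reporter cells (2,000/well) received conditioned medium after compound and ran 24 hr.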

[9] = qHTS assay to identify small molecule agonists of the sonic hedgehog signaling (Shh) pathway (AID 1259368; calls by dose curve;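 further: NIH/3T3-derived 3T3Gli1-Luc cells carrying a stable Gli1-driven firefly luciferase reporter; nearly all actives have a fitted effect of over 15% in size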); conditions: NIH/3T3 Gli1-Luc reporter, luciferase, 24 h, stronger effect = higher value; series mostly up to 92.4 µM
How it was run: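 Cells of a mouse NIH/3T3 clone stably expressing luciferase under the Gli1 transcriptional response element are exposed to test chemicals for 24 hr at 37 C. Pathway activation is detected as a rise in luminescence.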

[10] = qHTS assay to identify small molecule antagonists of the sonic hedgehog signaling (Shh) pathway (AID 1259369; calls by dose curve; further: nearly all actives have a fitted effect of over 45% in size); conditions: NIH/3T3 Gli1-Luc reporter, Shh antagonist, luminescence 24 h; series mostly up to 92.4 µM
How it was run: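 Cells are plated and held 4hr at 37 C, compounds (DMSO) are pinned in, conditioned medium is added to stimulate the pathway, and after 24hr luciferase reagent is added for 30min before luminescence is read.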

[11] = target: Estrogen receptor beta (Homo sapiens) (UniProt Q92731); assay: qHTS assay to identify small molecule agonists of the estrogen receptor beta (ER-beta) signaling pathway (AID 1259377; active means well fitted activation curve with a large enough effect in the signal ratio in the repeat runs, not every such curve was filed as active; the % refers to the signal ratio); conditions: ER-beta-UAS-bla HEK293T, beta-lactamase FRET ratio, 16 h; series mostly up to 92.4 µM
How it was run: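 Measured by fluorescence intensity from a B/G FRET beta-lactamase substrate (2 h, room temperature) in ER-beta-UAS-bla HEK293T cells treated with DMSO-dissolved compounds for 16 hr at 37C and 5% CO2.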

[12] = target: Estrogen receptor beta (Homo sapiens) (UniProt Q92731); assay: qHTS assay to identify small molecule antagonists of the estrogen receptor beta (ER-beta) signaling pathway (AID 1259378; active means well fitted inhibition curve with a large enough effect in the signal ratio in the repeat runs, not every such curve was filed as active; the % refers to the signal ratio); conditions: ER-beta-UAS-bla HEK293T, beta-lactamase FRET ratio, 16 h; series mostly up to 92.4 µM
How it was run: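 Antagonist mode: compounds added to beta-lactamase reporter HEK293T ER-beta-UAS cells stimulated with E2 (1nM final), 16 hr at 37C. LiveBLAzer B/G FRET substrate, 2 hours room temperature, fluorescence read-out.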

[13] = qHTS assay to identify small molecule agonists of the androgen receptor (AR) signaling pathway in the presence of an antagonist - cell viability counter screen (AID 1259379); conditions: MDA-kb2 viability, CellTiter-Fluor, 16 h; series mostly up to 92.4 µM;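 further: MDA-kb2 human breast cancer cells carrying an MMTV luciferase reporter; nearly all actives have a fitted effect of over 25% in size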
How it was run: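 Cytotoxicity is assessed by CellTiter-Fluor in MDA-kb2 cells carrying an MMTV-driven luciferase reporter. Cells receive 3.0uM nilutamide plus compounds at 15 concentrations and incubate 16 hr at 37C without CO2 before fluorescence reading.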

[14] = qHTS assay to identify small molecule agonists of the estrogen receptor beta (ER-beta) signaling pathway - cell viability counter screen (AID 1259380); conditions: ER-beta-bla HEK293T viability, CellTiter-Glo luminescence, 16 h; series mostly up to 92.4 µM; further: nearly all actives have a fitted effect of over 30% in size
How it was run: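 Cytotoxicity is measured in parallel with the reporter screen: after 16 hr compound exposure at 37C and a 2 hr LiveBLAzer step, CellTiter-Glo is added to the same ER-beta-UAS-bla HEK293T wells and luminescence read after 30 min.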

[15] = target: Androgen receptor (Homo sapiens) (UniProt P10275); assay: qHTS assay to identify small molecule agonists of the androgen receptor (AR) signaling pathway in the presence of an antagonist (AID 1259381; calls by dose curve; further: nearly all actives have a fitted effect of over 15% in size; further: potency means the concentration at half of the fitted maximal effect); conditions: MDA-kb2 MMTV-luciferase, AR agonist + nilutamide, 16 h; series mostly up to 92.4 µM
How it was run: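 Agonist-mode confirmation screen: human MDA-kb2 cells stably expressing luciferase under an MMTV promoter bearing AR and GR response elements, co-treated with 3.0uM nilutamide (final). Luminescence measured after 16hr compound incubation.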

[16] = qHTS assay to identify small molecule antagonists of the estrogen receptor beta (ER-beta) signaling pathway - cell viability counter screen (AID 1259382); conditions: ER-beta-UAS-bla HEK293T viability, CellTiter-Glo luminescence, 16 h; series mostly up to 92.4 µM;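 further: HEK293T cells carrying ER-beta-UAS-bla reporter stimulated with estradiol; nearly all actives have a fitted effect of over 55% in size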
How it was run: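 Cytotoxicity counter screen multiplexed with the beta-lactamase antagonist assay: GripTite HEK293T ER-beta-bla cells were treated 16 hr with test chemicals in the presence of 1nM 17-beta-estradiol, and viability was measured by CellTiter-Glo.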

[17] = target: Estrogen receptor (Homo sapiens) (UniProt P03372); assay: qHTS assay to identify small molecule agonists of the estrogen receptor alpha (ER-alpha) signaling pathway in the presence of an antagonist (AID 1259383; calls by dose curve; further: top concentration of the series differs between compounds; nearly all actives have a fitted effect of over 15% in size); conditions: VM7Luc4E2 cells, ERE-luciferase, +ICI-182,780, 22 h; series mostly up to 92.4 µM
How it was run: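 Agonist-mode confirmation in the presence of the ER antagonist ICI-182,780 at 10.0nM final. Breast-derived VM7Luc4E2 reporter cells were exposed to compounds for 22hr, and ERE-driven luciferase was quantified by luminescence.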

[18] = qHTS assay to identify small molecule agonists or antagonists of the thyroid stimulating hormone receptor (TSHR) signaling pathway - wild type cell line counter screen (AID 1259384; calls by dose curve); conditions: HEK293 wild type, cAMP HTRF counter-screen, stronger effect = higher value; series mostly up to 92.4 µM
How it was run: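 Counter screen in untransfected Hek293: compounds (15-point titration, triplicate) plus phosphodiesterase inhibitor Ro20-1724 added after 18 h plating; 30 min RT. Intracellular cAMP via competitive d2/cryptate immunoassay, 1 h incubation.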

[19] = qHTS assay to identify small molecule phospholipidosis (PLD) inducers (AID 1259344; active means well fitted curve in the direction sought with a large enough effect; an effect the other way counts as inactive or inconclusive); conditions: HepG2 phospholipidosis, LipidTOX Red imaging, 24 h; series mostly up to 38.3 µM
How it was run: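 Phospholipid accumulation was scored by imaging: fixed, Hoechst-counterstained HepG2 cells stained with LipidTOX Red after 24 h compound exposure at 37 C. Read-outs were pit count and pit intensity per well or per cell, with amiodarone and DMSO controls.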

[20] = qHTS assay to identify small molecule agonists of the sonic hedgehog signaling (Shh) pathway - cell viability counter screen (AID 1259366); conditions: NIH/3T3 Gli1-Luc viability, CellTiter-Fluor, 24 h; series mostly up to 92.4 µM; further: nearly all actives have a fitted effect of over 50% in size
How it was run: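 Stable Gli1-Luc NIH/3T3 clone, 2,000 cells/well. Compound exposure 24hr at 37C. Read-out: CellTiter-Fluor fluorescence.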

Measured: Potency

Chain of Androgen receptor (Homo sapiens) (P10275 whole entry, looked up): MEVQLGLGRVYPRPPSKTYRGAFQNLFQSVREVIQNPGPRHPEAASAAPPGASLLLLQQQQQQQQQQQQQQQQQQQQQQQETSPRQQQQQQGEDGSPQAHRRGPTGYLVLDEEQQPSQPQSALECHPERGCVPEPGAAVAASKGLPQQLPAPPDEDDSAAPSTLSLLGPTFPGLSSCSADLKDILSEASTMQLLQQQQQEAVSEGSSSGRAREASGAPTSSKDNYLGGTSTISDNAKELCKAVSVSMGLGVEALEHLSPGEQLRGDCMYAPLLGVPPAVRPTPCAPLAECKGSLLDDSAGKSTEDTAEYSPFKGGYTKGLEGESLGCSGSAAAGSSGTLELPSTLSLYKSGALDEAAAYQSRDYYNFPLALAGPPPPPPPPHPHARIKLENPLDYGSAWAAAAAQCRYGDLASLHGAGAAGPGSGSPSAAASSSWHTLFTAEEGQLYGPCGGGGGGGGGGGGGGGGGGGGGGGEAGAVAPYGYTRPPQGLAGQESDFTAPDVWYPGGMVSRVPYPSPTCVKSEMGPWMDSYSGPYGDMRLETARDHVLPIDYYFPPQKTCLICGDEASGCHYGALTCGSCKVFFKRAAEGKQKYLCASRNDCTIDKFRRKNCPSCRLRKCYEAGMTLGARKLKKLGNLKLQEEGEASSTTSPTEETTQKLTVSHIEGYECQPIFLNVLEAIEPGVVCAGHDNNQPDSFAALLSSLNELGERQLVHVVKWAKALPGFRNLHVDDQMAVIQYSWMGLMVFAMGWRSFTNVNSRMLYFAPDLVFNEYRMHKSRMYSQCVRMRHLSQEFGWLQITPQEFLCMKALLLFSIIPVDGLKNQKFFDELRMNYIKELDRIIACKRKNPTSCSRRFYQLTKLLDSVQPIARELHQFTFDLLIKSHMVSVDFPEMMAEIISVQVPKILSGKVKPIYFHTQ
Chain of Estrogen receptor (Homo sapiens) (P03372 whole entry, looked up): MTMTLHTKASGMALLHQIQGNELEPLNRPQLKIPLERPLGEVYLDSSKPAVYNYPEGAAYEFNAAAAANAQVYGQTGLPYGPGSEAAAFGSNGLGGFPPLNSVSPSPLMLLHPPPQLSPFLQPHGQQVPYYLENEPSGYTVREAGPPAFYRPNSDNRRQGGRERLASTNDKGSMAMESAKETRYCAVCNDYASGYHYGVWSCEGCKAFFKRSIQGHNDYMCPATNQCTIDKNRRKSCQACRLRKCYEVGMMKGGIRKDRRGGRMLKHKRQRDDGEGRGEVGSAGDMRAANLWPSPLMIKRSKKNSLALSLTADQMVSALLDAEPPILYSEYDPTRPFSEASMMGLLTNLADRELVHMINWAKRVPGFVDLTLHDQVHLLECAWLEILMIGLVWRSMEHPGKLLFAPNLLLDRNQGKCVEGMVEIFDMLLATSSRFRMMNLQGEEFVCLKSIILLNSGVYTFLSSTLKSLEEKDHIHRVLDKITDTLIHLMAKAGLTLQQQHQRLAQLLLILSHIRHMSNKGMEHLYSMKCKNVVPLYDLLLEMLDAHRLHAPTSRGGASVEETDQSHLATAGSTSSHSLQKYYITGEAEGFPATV
Chain of Estrogen receptor beta (Homo sapiens) (Q92731 whole entry, looked up): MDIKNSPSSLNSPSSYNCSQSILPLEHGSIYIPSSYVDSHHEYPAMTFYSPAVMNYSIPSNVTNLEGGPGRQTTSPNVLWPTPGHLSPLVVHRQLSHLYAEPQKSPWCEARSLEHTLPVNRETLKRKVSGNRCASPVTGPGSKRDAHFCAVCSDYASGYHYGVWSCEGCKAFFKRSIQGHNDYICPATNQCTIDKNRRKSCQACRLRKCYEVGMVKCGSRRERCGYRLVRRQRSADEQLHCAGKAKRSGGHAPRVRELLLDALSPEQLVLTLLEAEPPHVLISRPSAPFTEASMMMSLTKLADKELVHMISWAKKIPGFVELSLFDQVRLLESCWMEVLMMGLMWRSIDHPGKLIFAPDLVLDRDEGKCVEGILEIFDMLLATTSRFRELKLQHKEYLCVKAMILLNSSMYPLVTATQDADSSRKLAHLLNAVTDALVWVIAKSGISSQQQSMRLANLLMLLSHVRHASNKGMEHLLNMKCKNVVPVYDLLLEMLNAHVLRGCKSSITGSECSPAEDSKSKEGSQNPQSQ

COCCOCCOCCOCCO
not listed: [19] | [20]
inactive: all other assays above

NC(CO)C(=O)NNCc1ccc(O)c(O)c1O (stereo unspecified)
active: [15] 13.3 µM
not listed: [8] | [11] | [12] | [13] | [20]
inactive: all other assays above

CCN(CC)CC(=O)Nc1c(C)cccc1C
not listed: [5] | [13] | [17]
inactive: all other assays above

CC(C)NCC(O)COc1ccc(COCCOC(C)C)cc1 (stereo unspecified)
not listed: [8]
inactive: all other assays above

O=C(O)CCSSCCC(=O)O
not listed: [13] | [19]
inactive: all other assays above

CC(C)NCC(O)COc1cccc2[nH]ccc12 (stereo unspecified)
not listed: [5] | [17]
inactive: all other assays above

O=C1O[C@@H]2[C@@H](O)[C@H](O)O[C@@H]2[C@H]1O
not listed: [4] | [10] | [13] | [14] | [15] | [20]
inactive: all other assays above

Nc1ncnc(Nc2ccccc2)n1
active: [6] 10.6 µM
not listed: [4] | [15] | [16]
inactive: all other assays above

COc1ccc(-c2cc(=O)c3c(O)cc(O[C@@H]4O[C@H](CO[C@@H]5O[C@@H](C)[C@H](O)[C@@H](O)[C@H]5O)[C@@H](O)[C@H](O)[C@H]4O)cc3o2)cc1O
not listed: [4] | [15] | [16] | [18]
inactive: all other assays above

Cc1cc2cc3c(C)cc(=O)oc3c(C)c2o1
not listed: [4] | [11] | [12] | [15]
inactive: all other assays above

C#CC(C)N(C)C(=O)Nc1ccc(Cl)cc1 (stereo unspecified)
not listed: [5] | [6] | [14] | [17] | [18] | [19] | [20]
inactive: all other assays above

COc1cc2c(cc1OC)C(=O)CC2
not listed: [5] | [11] | [12] | [19]
inactive: all other assays above

C[C@@H](O)[C@H]1C(=O)N2C(C(=O)O)=C(SCCN=CN)C[C@H]12
not listed: [4] | [15] | [20]
inactive: all other assays above

C=CCCCCCCCCCCCC
not listed: [5] | [17] | [19] | [20]
inactive: all other assays above

COP(=O)(OC)OC(c1ccc(Cl)cc1)P(=O)(OC)OC (stereo unspecified)
not listed: [4] | [10] | [11] | [12] | [15]
inactive: all other assays above

CCCC/C=C/C=C\C=O
not listed: [5] | [8] | [10] | [12] | [14] | [19]
inactive: all other assays above

O=C1c2cccc3c2[C@H](CCC3)CN1[C@@H]1CN2CCC1CC2
not listed: [4] | [10] | [11] | [12] | [13] | [14] | [15] | [20]
inactive: all other assays above
